Source: PMC5540273 (PLoS ONE, 2017)

Experiments:
Details in all cases: concentration: 1 μM, replicates: in singlicate; n = 1
BTK = system: BTK
BUB1 = system: BUB1
CAMK1B = system: CAMK1B
CAMK1D = system: CAMK1D
CAMK1G = system: CAMK1G
CAMK1 = system: CAMK1
CAMK2A = system: CAMK2A
CAMK2B = system: CAMK2B
CAMK2D = system: CAMK2D
CAMK2G = system: CAMK2G
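Also: KINOMEscan kinase panel screen.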

SMILES | %Inh (BTK) | %Inh (BUB1) | %Inh (CAMK1B) | %Inh (CAMK1D) | %Inh (CAMK1G) | %Inh (CAMK1) | %Inh (CAMK2A) | %Inh (CAMK2B) | %Inh (CAMK2D) | %Inh (CAMK2G)
O=C(Nc1n[nH]c2nc(-c3ccco3)c(Br)cc12)C1CCN(Cc2ccccc2)C1.O=C(O)[C@H](O)[C@@H](O)C(=O)O (centres unmarked) [SB-742034] | 0% | 0% | 0% | 22% | 10% | 29% | 30% | 20% | 7% | 17%
Cc1cccc2c(-c3ccncn3)c(-c3ccc(F)cc3)nn12 [GW515532] | 0% | 65% | 9% | 0% | 0% | 5% | 0% | 0% | 0% | 0%
COc1cc2ncnc(Nc3cccc(Br)c3)c2cc1OC.Cl [GI230329] | 30% | 96.5% | 0% | 18% | 0% | 23% | 0% | 0% | 0% | 32%
CS(=O)(=O)Cc1ccc(Nc2nccc(-c3c(-c4cccc(NC(=O)C5CCCCC5)c4)nn4ncccc34)n2)cc1 [GSK350559] | 0% | 98.7% | 0% | 0% | 0% | 0% | 15% | 8% | 0% | 0%
FC(F)(F)c1ccccc1-c1cc(-c2c[nH]nc2-c2ccccn2)ccn1 [GW679396] | 0% | 0% | 29% | 12% | 8% | 21% | 0% | 0% | 9% | 29%
